Experimental data: the supplement of paper PMC3334620
The full ranking holds about 33,000 sequences; the median of “E-score (-0.5 to 0.5)” is about -8e-05, and the highest 2% start at about 0.23. The list comes from a sample in which the highest values are over-represented; it also holds similar and randomly drawn sequences.

These sequences were tested against T1, Nrg2 (UniProt P38082) (assay: PBM E-score (8-mer binding enrichment) (E-score (-0.5 to 0.5)); higher = stronger / more preferred TF binding). Details: protein concentration: 100 nM; construct: GST-full length.
T1 sequence: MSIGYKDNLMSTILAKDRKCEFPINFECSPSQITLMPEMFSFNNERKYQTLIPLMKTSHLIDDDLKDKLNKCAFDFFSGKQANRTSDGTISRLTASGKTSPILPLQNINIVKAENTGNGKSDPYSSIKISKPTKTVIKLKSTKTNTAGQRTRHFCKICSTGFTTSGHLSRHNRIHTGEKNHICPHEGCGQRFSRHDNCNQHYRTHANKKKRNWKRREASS
Procedure: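 Universal 'all 10-mer' protein binding microarrays (Agilent AMADID 015681) probed with GST-tagged S. cerevisiae TFs (full-length or DBD) made by in vitro transcription/translation (PURExpress), about 100-200 nM. Bound TF was detected with fluorescent anti-GST. Each ungapped 8-mer (which stands for itself and its reverse complement) is scored by the PBM enrichment score (E-score), a modified Wilcoxon-Mann-Whitney statistic from -0.5 to +0.5, computed with the Universal PBM Analysis Suite. Scale: above 0.35 generally sequence-specific binding.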

| Sequence | PBM E-score |
| --- | --- |
| CAGACCTG | -0.119 |
| CATTCGTA | -0.0996 |
| CGAGTGCA | 0.0846 |
| AAACTAGA | -0.0323 |
| ATGAGCAA | 0.121 |
| GAACTCGA | 0.0868 |
| ATATAGTA | 0.155 |
| ATATTCAA | 0.244 |
| TGGCATAA | 0.144 |
| GAGGGACA | 0.0412 |
| ATATCAAT | 0.212 |
| GCAACATA | 0.0428 |
| CATACTGA | 0.135 |
| AATATTCG | 0.177 |
| CAAAGCAG | 0.0557 |
| ATCGTGCG | 0.272 |
| GGCTTCTA | -0.075 |
| ACGGATTG | 0.168 |
| CACCAAGA | 0.00109 |
| GTCAGGGA | 0.18 |
| ATCCCGCG | 0.294 |
| AATGCAAG | 0.0402 |
| CCTTGCAG | -0.0165 |
| ATTTATCA | 0.225 |
| AGCTAGCG | 0.00875 |

| Sequence | PBM E-score |
| --- | --- |
| CAAAGGCA | -0.173 |
| TATCGAAA | 0.255 |
| AAACGGAT | 0.205 |
| ACCACAAT | -0.0522 |
| GCTCTCAA | 0.047 |
| CGAACGCA | 0.282 |
| CAGGGATA | 0.286 |
| CAGTTTTC | 0.17 |
| ACCTATAA | -0.112 |
| CTTACCAA | 0.069 |
| GCAATAAC | 0.0808 |
| GACCCTCA | -0.116 |
| CGGGTCAG | 0.023 |
| AGCGTCGG | -0.0319 |
| ACCCCATG | 0.217 |
| AGCGAAAC | 0.102 |
| ACTTAGGG | 0.0512 |
| CCGCCCTC | -0.112 |
| ATTGAGAA | 0.232 |
| ACTAGTAA | 0.036 |
| AATAATAA | 0.0987 |
| AAAACCTA | 0.0556 |
| AAATTATG | 0.106 |
| CCCGACAA | 0.261 |
| AATAAATT | 0.215 |

| Sequence | PBM E-score |
| --- | --- |
| CAGTATTA | 0.244 |
| GGACGCCA | -0.149 |
| AAGCGCAA | 0.147 |
| ATATATAA | 0.24 |
| AAATCAGA | 0.129 |
| AAGGGGAT | 0.205 |
| GCAACTAA | 0.288 |
| AAGGGCCG | -0.0822 |
| CTTTACTA | 0.26 |
| CTCGGAGA | 0.0113 |
| CCTCGAGA | 0.156 |
| GCACTAAA | 0.0452 |
| TCAGGGAA | 0.0408 |
| GCCGACAC | -0.0613 |
| GGGGTCTA | 0.203 |
| CGGTCCAC | -0.222 |
| CAGGTCAC | -0.271 |
| CTACTTGC | 0.141 |
| CAAGAACA | 0.007 |
| AACCTTAC | 0.108 |
| GACTGTTA | -0.0515 |
| ATATTTCC | 0.206 |
| AGGACCCA | -0.179 |
| GCGAAACA | 0.0688 |
| ACCGCAAG | 0.00329 |

| Sequence | PBM E-score |
| --- | --- |
| GTAGAGTA | -0.0442 |
| CAGGGGTC | 0.302 |
| CACGGATA | 0.235 |
| AAGGGCCC | 0.347 |
| CCAAGATA | 0.00687 |
| AAATTGGT | 0.268 |
| ATTTATCC | 0.247 |
| ATCTATGG | -0.0899 |
| CTGGCGCA | -0.117 |
| TACCCCTA | 0.173 |
| ATCTGCGC | 0.0656 |
| ACAAGGAT | -0.0601 |
| ACAGGGGC | 0.0717 |
| CGCGCACC | 0.14 |
| AGACAGCT | 0.12 |
| CTACAGAA | 0.0765 |
| ATCGTGAA | -0.0316 |
| TCTTCTAA | -0.0126 |
| AAGAGCAT | -0.0179 |
| AACCTGTC | -0.0794 |
| CGATCCTA | 0.00763 |
| CGGTTTGC | -0.0375 |
| GGTCTTAA | -0.301 |
| CCGGGCAC | -0.16 |
| CGAATCAG | 0.122 |

| Sequence | PBM E-score |
| --- | --- |
| AGACCGTA | -0.242 |
| GCGACCAC | -0.0633 |
| CGAAATGA | 0.127 |
| AAAAGGCC | -0.197 |
| CAGGGACG | 0.306 |
| TAGAGATA | 0.0396 |
| CGCGAAGA | 0.12 |
| AGTCGACA | 0.194 |
| CTTCGAAC | 0.108 |
| ATACTCGA | 0.0646 |
| CGGTCTAA | -0.118 |
| CGCATGCA | 0.246 |
| GTCACGCA | 0.0867 |
| GTAACCAA | 0.0617 |
| GCGGACAA | 0.15 |
| CATCGAAA | 0.0505 |
| AGGGCTGA | -0.201 |
| AATCGGAA | 0.242 |
| CAGGTCCA | 0.0188 |
| CAGGGTAC | 0.235 |
| CCCTGAGA | 0.235 |
| GAGATACA | 0.296 |
| TCCACCGA | -0.0753 |
| ACAGACAG | 0.255 |
| CTTTACTC | 0.144 |

| Sequence | PBM E-score |
| --- | --- |
| ACTCGTTG | -0.109 |
| ACGAACCA | 0.235 |
| AATCTCGG | 0.0273 |
| CCGTGGAA | -0.00678 |
| ACAGTAGA | 0.138 |
| CCGAACCA | -0.00203 |
| CGCATTCA | 0.0356 |
| GACAGACC | 0.0299 |
| ACTTTAAA | 0.0738 |
| GTGGCAGA | -0.276 |
| ATTTAGTA | 0.274 |
| CACGATAC | -0.129 |
| AAGCAACG | 0.161 |
| CAGGGCCA | -0.0826 |
| AGGGACGC | 0.196 |
| CGTGAAGA | -0.0995 |
| ATCCCTGC | 0.157 |
| AAATTATA | 0.175 |
| CCCCCTCA | -0.379 |
| GAAAATGA | -0.0055 |
| CTTAATGA | 0.0652 |
| TATTTCCA | 0.0167 |
| TCGTTGAA | -0.0977 |
| ACAGAGCA | 0.0833 |
| ATCGCGAC | 0.0998 |

| Sequence | PBM E-score |
| --- | --- |
| ACCCTTAT | 0.28 |
| AACAATCG | -0.0412 |
| CAAATATC | 0.256 |
| CAAACGCG | 0.0917 |
| AACGCGCG | 0.319 |
| ATCTCGCG | 0.282 |
| CTTAACTA | 0.0617 |
| GGTCAGGA | 0.244 |
| CGGGTAAG | -0.13 |
| TCCGGTAA | -0.0902 |
| CGAGGGTA | 0.0487 |
| AGCTATCC | -0.208 |
| ATAAATTG | 0.272 |
| ACCCTTGA | 0.242 |
| CATGGTCA | 0.236 |
| AATCGAAA | 0.0902 |
| CCAACTAC | 0.0973 |
| ATCGAGCA | 0.0824 |
| ATATTAAA | 0.29 |
| AATCCCTC | -0.0866 |
| AGATCTAC | 0.00881 |
| TGCTTGAA | 0.0462 |
| CGGCAGAA | 0.154 |
